# Assays:
# Assay in all cases: SPOT peptide array binding signal intensity (averaged, normalized) (arbitrary units (background-subtracted, floor 0; scale differs between SH3 domains)); higher = stronger binding of the SH3 domain to the peptide
# [1] = biological target: AgAbp1
# In short: (§1)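 Binding signal is given in arbitrary units that differ between domains and is the normalized, background-subtracted spot intensity averaged across replicates. Each GST-SH3 fusion from one of four yeast species was made in E. coli BL21(DE3), purified on glutathione Sepharose and incubated at 10 μg/ml overnight at 4°C on cellulose-bound synthetic 15-mer peptides in which cysteines were replaced by serines. Detection used anti-GST antibody, an HRP anti-mouse secondary and luminol, followed by imaging and Genespotter quantification.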
# [2] = biological target: AgBbc1
# In short: as §1
# [3] = biological target: AgBem1-D1
# In short: as §1
# [4] = biological target: AgBzz1-D1
# In short: as §1
# [5] = biological target: AgBzz1-D2
# In short: as §1
# [6] = biological target: AgCyk3
# In short: as §1
# [7] = biological target: AgFus1
# In short: as §1
# [8] = biological target: AgHof1
# In short: as §1
# [9] = biological target: AgHse1
# In short: as §1
# [10] = biological target: AgLsb1
# In short: as §1
# [11] = biological target: AgLsb4
# In short: as §1
# [12] = biological target: AgMyo5
# In short: as §1
# [13] = biological target: AgNbp2
# In short: as §1
# [14] = biological target: AgRvs167
# In short: as §1
# [15] = biological target: AgSho1
# In short: as §1
# [16] = biological target: AgSla1-D1-D2
# In short: as §1
# [17] = biological target: AgSla1-D3
# In short: as §1
# [18] = biological target: CaAbp1-D1
# In short: as §1
# [19] = biological target: CaAbp1-D2
# In short: as §1
# [20] = biological target: CaBbc1
# In short: as §1
# [21] = biological target: CaBem1-D1
# In short: as §1
# [22] = biological target: CaBzz1-D1
# In short: as §1
# [23] = biological target: CaBzz1-D2
# In short: as §1
# [24] = biological target: CaCyk3
# In short: as §1
# [25] = biological target: CaFus1
# In short: as §1
# [26] = biological target: CaHof1
# In short: as §1
# [27] = biological target: CaHse1
# In short: as §1
# [28] = biological target: CaLsb1
# In short: as §1
# [29] = biological target: CaLsb4
# In short: as §1
# [30] = biological target: CaMyo5
# In short: as §1
# [31] = biological target: CaNbp2
# In short: as §1
# [32] = biological target: CaRvs167
# In short: as §1
# [33] = biological target: CaRvs167-3
# In short: as §1
# [34] = biological target: CaSho1
# In short: as §1
# [35] = biological target: CaSla1-D1-D2
# In short: as §1
# [36] = biological target: CaSla1-D3
# In short: as §1
# [37] = biological target: ScAbp1
# In short: as §1
# [38] = biological target: ScBbc1
# In short: as §1
# [39] = biological target: ScBem1-D1
# In short: as §1
# [40] = biological target: ScBzz1-D1
# In short: as §1
# [41] = biological target: ScBzz1-D2
# In short: as §1
# [42] = biological target: ScCyk3
# In short: as §1
# [43] = biological target: ScFus1
# In short: as §1
# [44] = biological target: ScHof1
# In short: as §1
# [45] = biological target: ScHse1
# In short: as §1
# [46] = biological target: ScLsb1
# In short: as §1
# [47] = biological target: ScLsb2
# In short: as §1
# [48] = biological target: ScLsb3
# In short: as §1
# [49] = biological target: ScLsb4
# In short: as §1
# [50] = biological target: ScMyo3
# In short: as §1
# [51] = biological target: ScMyo5
# In short: as §1
# [52] = biological target: ScNbp2
# In short: as §1
# [53] = biological target: ScPex13
# In short: as §1
# [54] = biological target: ScRvs167
# In short: as §1
# [55] = biological target: ScSho1
# In short: as §1
# [56] = biological target: ScSla1-D1-D2
# In short: as §1
# [57] = biological target: ScSla1-D3
# In short: as §1
# [58] = biological target: SpAbp1-D1
# In short: as §1
# [59] = biological target: SpBbc1
# In short: as §1
# [60] = biological target: SpBzz1-D1
# In short: as §1
# [61] = biological target: SpBzz1-D2
# In short: as §1
# [62] = biological target: SpCyk3
# In short: as §1
# [63] = biological target: SpHof1
# In short: as §1
# [64] = biological target: SpHof1-2
# In short: as §1
# [65] = biological target: SpHof1-3
# In short: as §1
# [66] = biological target: SpHse1
# In short: as §1
# [67] = biological target: SpLsb1
# In short: as §1
# [68] = biological target: SpLsb4
# In short: as §1
# [69] = biological target: SpMyo1
# In short: as §1
# [70] = biological target: SpNbp2
# In short: as §1
# [71] = biological target: SpPex13
# In short: as §1
# [72] = biological target: SpRvs167
# In short: as §1
# [73] = biological target: SpSla1-D1-D2
# In short: as §1
# [74] = biological target: SpSla1-D3
# In short: as §1
binder,measurement,setting,value
VPPPMQPPPIESSNL,SPOT peptide array binding signal intensity,[1],≤ 0
same,SPOT peptide array binding signal intensity,[2],2.5
same,SPOT peptide array binding signal intensity,[3],238
same,SPOT peptide array binding signal intensity,[4],≤ 0
same,SPOT peptide array binding signal intensity,[5],≤ 0
same,SPOT peptide array binding signal intensity,[6],0.5
same,SPOT peptide array binding signal intensity,[7],159
same,SPOT peptide array binding signal intensity,[8],0.25
same,SPOT peptide array binding signal intensity,[9],90
same,SPOT peptide array binding signal intensity,[10],≤ 0
same,SPOT peptide array binding signal intensity,[11],≤ 0
same,SPOT peptide array binding signal intensity,[12],102
same,SPOT peptide array binding signal intensity,[13],98
same,SPOT peptide array binding signal intensity,[14],≤ 0
same,SPOT peptide array binding signal intensity,[15],67
same,SPOT peptide array binding signal intensity,[16],≤ 0
same,SPOT peptide array binding signal intensity,[17],0.75
same,SPOT peptide array binding signal intensity,[18],≤ 0
same,SPOT peptide array binding signal intensity,[19],8
same,SPOT peptide array binding signal intensity,[20],10.5
same,SPOT peptide array binding signal intensity,[21],26
same,SPOT peptide array binding signal intensity,[22],35
same,SPOT peptide array binding signal intensity,[23],8.25
same,SPOT peptide array binding signal intensity,[24],8
same,SPOT peptide array binding signal intensity,[25],740
same,SPOT peptide array binding signal intensity,[26],≤ 0
same,SPOT peptide array binding signal intensity,[27],68
same,SPOT peptide array binding signal intensity,[28],0.5
same,SPOT peptide array binding signal intensity,[29],388
same,SPOT peptide array binding signal intensity,[30],142
same,SPOT peptide array binding signal intensity,[31],172
same,SPOT peptide array binding signal intensity,[32],12.5
same,SPOT peptide array binding signal intensity,[33],1
same,SPOT peptide array binding signal intensity,[34],279
same,SPOT peptide array binding signal intensity,[35],168
same,SPOT peptide array binding signal intensity,[36],249
same,SPOT peptide array binding signal intensity,[37],≤ 0
same,SPOT peptide array binding signal intensity,[38],≤ 0
same,SPOT peptide array binding signal intensity,[39],≤ 0
same,SPOT peptide array binding signal intensity,[40],≤ 0
same,SPOT peptide array binding signal intensity,[41],2
same,SPOT peptide array binding signal intensity,[42],5
same,SPOT peptide array binding signal intensity,[43],328
same,SPOT peptide array binding signal intensity,[44],≤ 0
same,SPOT peptide array binding signal intensity,[45],65
same,SPOT peptide array binding signal intensity,[46],0.25
same,SPOT peptide array binding signal intensity,[47],≤ 0
same,SPOT peptide array binding signal intensity,[48],≤ 0
same,SPOT peptide array binding signal intensity,[49],9
same,SPOT peptide array binding signal intensity,[50],854
same,SPOT peptide array binding signal intensity,[51],502
same,SPOT peptide array binding signal intensity,[52],206
same,SPOT peptide array binding signal intensity,[53],12.2
same,SPOT peptide array binding signal intensity,[54],≤ 0
same,SPOT peptide array binding signal intensity,[55],324
same,SPOT peptide array binding signal intensity,[56],75.5
same,SPOT peptide array binding signal intensity,[57],122
same,SPOT peptide array binding signal intensity,[58],≤ 0
same,SPOT peptide array binding signal intensity,[59],≤ 0
same,SPOT peptide array binding signal intensity,[60],28.5
same,SPOT peptide array binding signal intensity,[61],≤ 0
same,SPOT peptide array binding signal intensity,[62],6
same,SPOT peptide array binding signal intensity,[63],4.5
same,SPOT peptide array binding signal intensity,[64],1.5
same,SPOT peptide array binding signal intensity,[65],≤ 0
same,SPOT peptide array binding signal intensity,[66],163
same,SPOT peptide array binding signal intensity,[67],≤ 0
same,SPOT peptide array binding signal intensity,[68],61.5
same,SPOT peptide array binding signal intensity,[69],957
same,SPOT peptide array binding signal intensity,[70],46
same,SPOT peptide array binding signal intensity,[71],5
same,SPOT peptide array binding signal intensity,[72],≤ 0
same,SPOT peptide array binding signal intensity,[73],≤ 0
same,SPOT peptide array binding signal intensity,[74],138
